Results: PubChem BioAssay (EPA / NIEHS)
Results filed as inconclusive are left out. The source holds several records for some structures; these can differ, active in one and inactive in another. Calls of active or inactive are those of the source. The calls were made as follows, unless noted: active = hit-call score of the fitted dose curve at least 0.9, where 1 is the maximum; inactive = score below 0.9.

How the values were obtained:
[1] = ATG_PBREM_CIS: Attagene CIS-FACTORIAL HepG2 Assay for human Phenobarbital-responsive Enhancer Module (PBREM) (AID 2282955); details: HepG2 PBREM cis-reporter, Attagene multiplexed transcription; actives raise or lower the signal
Summary of the method: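 Transfected liver-derived HepG2 cells exposed 24 h; PBREM reporter transcript quantified via RT-PCR and capillary electrophoresis, with activity in either direction referenced to DMSO.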

[2] = target: Paired box protein Pax-6 (Homo sapiens) (UniProt P26367); test: ATG_Pax6_CIS: Attagene CIS-FACTORIAL HepG2 Assay for human Paired Box 6 (PAX6) (AID 2282956); details: HepG2 CIS-FACTORIAL PAX6 reporter transcription, RNA readout; actives raise or lower the signal
Paired box protein Pax-6 (Homo sapiens), sequence (P26367 whole entry, looked up): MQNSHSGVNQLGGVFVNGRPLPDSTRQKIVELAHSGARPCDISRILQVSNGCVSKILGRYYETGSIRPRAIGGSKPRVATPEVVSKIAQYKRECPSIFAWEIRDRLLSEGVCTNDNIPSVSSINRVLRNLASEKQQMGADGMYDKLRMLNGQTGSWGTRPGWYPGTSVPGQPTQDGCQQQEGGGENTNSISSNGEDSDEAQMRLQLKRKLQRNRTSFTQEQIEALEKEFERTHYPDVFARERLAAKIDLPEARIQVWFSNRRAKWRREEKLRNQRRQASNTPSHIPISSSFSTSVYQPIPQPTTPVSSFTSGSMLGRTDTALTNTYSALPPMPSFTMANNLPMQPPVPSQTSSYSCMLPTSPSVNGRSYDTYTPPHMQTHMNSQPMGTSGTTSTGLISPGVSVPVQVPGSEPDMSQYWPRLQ
Summary of the method: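 DMSO-referenced bidirectional fits of reporter mRNA fluorescence; HepG2 with transient cis-promoter MRTUs, 24 h post-dose, RT-PCR plus capillary electrophoresis detection.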

[3] = ATG_PXRE_CIS: Attagene CIS-FACTORIAL HepG2 Assay for human Pregnane X Receptor Element (PXRE) (AID 2282957); details: HepG2 Attagene CIS-FACTORIAL PXRE reporter, mRNA; actives raise or lower the signal
Summary of the method: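 Endogenous transcription factor activity in HepG2 was gauged through induction of reporter mRNA driven by a cis-regulating promoter element, sampled 24 h post-treatment. Activity was fitted in both directions against DMSO negative control.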

[4] = ATG_RORE_CIS: Attagene CIS-FACTORIAL HepG2 Assay for human RAR-related Orphan Receptor Element (RORE) (AID 2282959); details: HepG2 Attagene cis-factorial RORE reporter, mRNA; actives raise or lower the signal
Summary of the method: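 Transiently transfected HepG2 reporter cells were treated 24 h. Reporter transcripts were detected by RT-PCR and capillary electrophoresis, with bidirectional fitting against DMSO.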

[5] = ATG_Sox_CIS: Attagene CIS-FACTORIAL HepG2 Assay for human SRY-box transcription factor (SOX) (AID 2282960); details: HepG2 Attagene cis-factorial SOX reporter, mRNA; actives raise or lower the signal
Summary of the method: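 Gain- or loss-of-signal endpoint, fitted bidirectionally with DMSO as negative control. Based on reporter mRNA from transfected HepG2 cells harvested 24 h post-treatment and quantified via RT-PCR and capillary electrophoresis.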

[6] = target: Transcription factor Sp1 (Homo sapiens) (UniProt P08047); test: ATG_Sp1_CIS: Attagene CIS-FACTORIAL HepG2 Assay for human Specificity Protein 1 (Sp1) (AID 2282961); details: HepG2 Sp1 cis-reporter transcription, actives raise or lower the signal
Transcription factor Sp1 (Homo sapiens), sequence (P08047 whole entry, looked up, the tested form may be a part): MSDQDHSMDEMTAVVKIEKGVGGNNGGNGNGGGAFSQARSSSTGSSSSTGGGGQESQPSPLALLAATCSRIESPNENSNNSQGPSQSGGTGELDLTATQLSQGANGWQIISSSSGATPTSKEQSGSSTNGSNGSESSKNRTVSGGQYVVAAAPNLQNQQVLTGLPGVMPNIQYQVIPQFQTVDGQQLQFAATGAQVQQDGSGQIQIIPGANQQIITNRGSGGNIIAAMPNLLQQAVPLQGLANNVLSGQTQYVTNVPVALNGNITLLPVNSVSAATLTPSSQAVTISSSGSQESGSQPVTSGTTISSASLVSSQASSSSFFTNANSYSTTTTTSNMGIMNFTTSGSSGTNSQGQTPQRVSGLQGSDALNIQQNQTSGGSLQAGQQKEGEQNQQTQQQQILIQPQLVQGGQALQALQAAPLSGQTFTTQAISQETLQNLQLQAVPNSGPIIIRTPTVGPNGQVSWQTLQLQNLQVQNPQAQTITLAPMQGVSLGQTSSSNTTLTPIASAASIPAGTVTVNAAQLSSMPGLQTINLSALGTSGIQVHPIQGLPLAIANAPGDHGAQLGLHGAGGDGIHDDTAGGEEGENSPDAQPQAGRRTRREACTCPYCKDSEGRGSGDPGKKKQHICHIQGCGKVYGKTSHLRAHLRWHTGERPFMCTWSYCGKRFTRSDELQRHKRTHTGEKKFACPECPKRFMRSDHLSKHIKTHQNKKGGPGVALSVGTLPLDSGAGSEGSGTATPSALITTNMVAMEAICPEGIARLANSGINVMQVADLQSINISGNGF
Summary of the method: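 Endpoint reflects endogenous Sp1 transcriptional activity, not an exogenous fusion protein: HepG2 cells with transfected cis-regulated reporters, 24 h dosing, RT-PCR/capillary electrophoresis mRNA read-out, DMSO-normalised bidirectional fit.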

[7] = ATG_SREBP_CIS: Attagene CIS-FACTORIAL HepG2 Assay for human Sterol Regulatory Element Binding (SREBP) (AID 2282962); details: HepG2 Attagene cis-factorial SREBP reporter, mRNA; actives raise or lower the signal
Summary of the method: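 In this cis-format assay, HepG2 liver cells express reporters controlled by promoter elements responsive to native transcription factors. Exposure lasts 24 h; reporter mRNA fluorescence from capillary electrophoresis gives the signal, fitted bidirectionally against DMSO.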

[8] = target: Signal transducer and activator of transcription 3 (Homo sapiens) (UniProt P40763); test: ATG_STAT3_CIS: Attagene CIS-FACTORIAL HepG2 Assay for human Signal Transducer and Activator of Transcription 3 (STAT3) (AID 2282963); details: HepG2, Attagene cis-factorial STAT3 reporter transcription; actives raise or lower the signal
Signal transducer and activator of transcription 3 (Homo sapiens), sequence (P40763 whole entry, looked up, the tested form may be a part): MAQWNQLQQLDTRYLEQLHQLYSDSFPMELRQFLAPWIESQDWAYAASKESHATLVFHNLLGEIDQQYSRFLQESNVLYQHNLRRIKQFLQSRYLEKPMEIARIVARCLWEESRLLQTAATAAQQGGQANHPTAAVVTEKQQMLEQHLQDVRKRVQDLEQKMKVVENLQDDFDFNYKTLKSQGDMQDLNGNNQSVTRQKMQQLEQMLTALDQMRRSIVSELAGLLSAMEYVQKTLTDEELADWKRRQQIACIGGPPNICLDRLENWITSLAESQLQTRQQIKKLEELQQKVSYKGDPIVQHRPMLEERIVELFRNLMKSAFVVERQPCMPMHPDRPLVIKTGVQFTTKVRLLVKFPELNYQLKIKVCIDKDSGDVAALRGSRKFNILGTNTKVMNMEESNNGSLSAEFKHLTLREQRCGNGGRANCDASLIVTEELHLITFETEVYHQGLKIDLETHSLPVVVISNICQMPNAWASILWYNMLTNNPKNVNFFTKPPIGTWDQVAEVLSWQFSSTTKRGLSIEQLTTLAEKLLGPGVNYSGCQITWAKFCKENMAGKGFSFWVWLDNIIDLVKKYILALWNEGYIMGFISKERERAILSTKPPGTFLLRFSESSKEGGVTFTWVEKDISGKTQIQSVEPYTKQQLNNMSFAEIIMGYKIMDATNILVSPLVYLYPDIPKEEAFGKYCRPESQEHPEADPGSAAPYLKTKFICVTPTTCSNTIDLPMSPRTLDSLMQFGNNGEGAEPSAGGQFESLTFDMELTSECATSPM
Summary of the method: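 Fluorescence intensity of 6-FAM-labelled reporter fragments, separated by capillary electrophoresis after RT-PCR, gave the signal. Cells were HepG2 transfected with cis-element reporter units and treated 24 h; fitting was bidirectional relative to DMSO.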

[9] = ATG_TA_CIS: Attagene CIS-FACTORIAL HepG2 Assay for human TA Basal Promoter (AID 2282964); details: HepG2 Attagene CIS-factorial TA basal promoter reporter; actives raise or lower the signal
Summary of the method: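 Steps: transfect HepG2 with MRTUs; dose 24 h; isolate RNA, DNase-treat, reverse-transcribe; PCR and FAM-label reporter cDNA; digest with HpaI 2h at 37 C; run capillary electrophoresis. Activity fitted both directions against DMSO.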

[10] = ATG_TCF_b_cat_CIS: Attagene CIS-FACTORIAL HepG2 Assay for human T-Cell-Factor with beta-catenin (TCF/b-cat) (AID 2282965); details: HepG2 TCF/beta-catenin cis-reporter transcription, actives raise or lower the signal
Summary of the method: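 Cells of the HepG2 line carry transiently transfected reporter units whose promoters respond to endogenous factors. Twenty-four hours post-dosing, reporter mRNA induction is measured by fluorescent RT-PCR and capillary electrophoresis, with DMSO as baseline.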

[11] = ATG_TAL_CIS: Attagene CIS-FACTORIAL HepG2 Assay for human TAL Basal Promoter (AID 2282966); details: HepG2 Attagene cis-factorial TAL promoter reporter; actives raise or lower the signal;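 also: background control endpoint measuring basal TAL promoter reporter mRNA not a specific factor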
Summary of the method: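 Endogenous transcription-factor activity is sensed in HepG2 cells through transfected cis-promoter reporter constructs. After 24 h dosing, reporter transcripts are quantified by RT-PCR and capillary electrophoresis. Gain or loss of signal is fitted relative to DMSO.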

[12] = ATG_TGFb_CIS: Attagene CIS-FACTORIAL HepG2 Assay for human Transforming Growth Factor (TGF) (AID 2282967); details: HepG2 Attagene CIS TGFb reporter, mRNA transcription; actives raise or lower the signal
Summary of the method: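 Cells were dosed for 24 hours, after which total RNA was reverse-transcribed and reporter sequences amplified, labeled and sized by capillary electrophoresis. Activity was fitted in both directions against DMSO.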

[13] = ATG_VDRE_CIS: Attagene CIS-FACTORIAL HepG2 Assay for human Vitamin D Receptor Element (VDRE) (AID 2282968); details: HepG2 VDRE cis-reporter transcription, actives raise or lower the signal
Summary of the method: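 Compounds were applied for 24 h to HepG2 cells transfected with promoter-regulated reporter units. Total RNA was reverse-transcribed, and reporter amplicons were fluorescently labelled and sized by capillary electrophoresis.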

[14] = target: X-box-binding protein 1 (Homo sapiens) (UniProt P17861); test: ATG_Xbp1_CIS: Attagene CIS-FACTORIAL HepG2 Assay for human X-box Binding Protein 1 (XBP1) (AID 2282972); details: HepG2 XBP1 cis-element reporter, Attagene multiplex; actives raise or lower the signal
X-box-binding protein 1 (Homo sapiens), sequence (P17861 whole entry, looked up): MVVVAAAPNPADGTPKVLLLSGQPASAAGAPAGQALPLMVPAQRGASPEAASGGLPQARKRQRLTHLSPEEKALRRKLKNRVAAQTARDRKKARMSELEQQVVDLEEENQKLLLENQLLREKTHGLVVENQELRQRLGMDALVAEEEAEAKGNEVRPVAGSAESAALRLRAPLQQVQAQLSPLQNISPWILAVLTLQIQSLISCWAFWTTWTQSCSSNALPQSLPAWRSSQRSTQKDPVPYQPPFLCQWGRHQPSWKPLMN
Summary of the method: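 Changes in reporter transcript abundance, read by RT-PCR and capillary electrophoresis, reflect endogenous transcription factor activity. Transfected HepG2 cells received compound for 24 hours; DMSO defined baseline for bidirectional analysis.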

[15] = ATG_Hpa5_TRANS: Attagene TRANS-FACTORIAL HepG2 Assay for human GAL4-Hpa5 Hepatocyte Transcription Factor Basal Promoter (AID 2282975; active = hit-call score of the fitted dose curve at least 0.9, where 1 is the maximum;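 also: hits are increases in reporter mRNA over DMSO baseline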); details: HepG2 Attagene GAL4-Hpa5 transcription reporter
Summary of the method: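 Gain-of-signal versus DMSO is fitted for reporter mRNA quantified by RT-PCR and capillary electrophoresis after 24 h exposure. This endpoint is an internal background marker in transiently transfected HepG2 cells carrying GAL4-UAS reporter units.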

[16] = target: Nuclear receptor subfamily 1 group I member 3 (Homo sapiens) (UniProt Q14994); test: ATG_CAR_TRANS: Attagene TRANS-FACTORIAL HepG2 Assay for human Constitutive Androstane Receptor (CAR) (AID 2282969; active = hit-call score of the fitted dose curve at least 0.9, where 1 is the maximum;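 also: activators raise reporter mRNA above DMSO so AC50 marks induction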); details: HepG2 Attagene TRANS-FACTORIAL CAR reporter
Nuclear receptor subfamily 1 group I member 3 (Homo sapiens), sequence (Q14994 whole entry, looked up, the tested form may be a part): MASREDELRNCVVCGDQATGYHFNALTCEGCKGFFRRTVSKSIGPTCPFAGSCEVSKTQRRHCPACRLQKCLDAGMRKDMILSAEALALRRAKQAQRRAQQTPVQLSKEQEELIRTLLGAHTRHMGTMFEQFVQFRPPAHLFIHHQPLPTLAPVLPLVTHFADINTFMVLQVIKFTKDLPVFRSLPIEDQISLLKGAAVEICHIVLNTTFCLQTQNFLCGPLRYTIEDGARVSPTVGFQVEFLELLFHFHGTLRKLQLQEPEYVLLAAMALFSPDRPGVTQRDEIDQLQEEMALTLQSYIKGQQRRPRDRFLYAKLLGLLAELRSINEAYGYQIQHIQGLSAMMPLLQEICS
Summary of the method: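 Transiently transfected HepG2, multiplex TRANS reporters (CAR-Gal4 chimera driving GAL4-UAS reporter). 24 h dosing. Readout: reporter transcript by RT-PCR + capillary electrophoresis, fluorescence intensity; positive direction vs DMSO.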

[17] = ATG_M_19_TRANS: Attagene TRANS-FACTORIAL HepG2 Assay for M19 Transcription Factor (Internal Marker) (AID 2282974; active = hit-call score of the fitted dose curve at least 0.9, where 1 is the maximum); details: HepG2 Attagene TRANS-FACTORIAL M19 internal marker reporter
Summary of the method: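 Using RT-PCR and capillary electrophoresis, reporter mRNA from transiently transfected human HepG2 cells was quantified following 24 h exposure; activity was fitted in the positive direction against DMSO.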

[18] = ATG_PPRE_CIS: Attagene CIS-FACTORIAL HepG2 Assay for human Peroxisome Proliferator-activated Response Element (PPRE) (AID 2282958); details: HepG2 PPRE cis-element reporter, Attagene transcription factor profiling; actives raise or lower the signal
Summary of the method: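 Measured endpoint: PPRE-controlled reporter mRNA, detected by RT-PCR and capillary electrophoresis fluorescence, from transiently transfected HepG2 cells 24 h after dosing. Curves fitted in both directions using DMSO baseline.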

[19] = target: Estrogen receptor (Homo sapiens) (UniProt P03372); test: ATG_ERa_TRANS: Attagene TRANS-FACTORIAL HepG2 Assay for human Estrogen Receptor alpha (ERa) (AID 2282970; active = hit-call score of the fitted dose curve at least 0.9, where 1 is the maximum); details: HepG2 Attagene TRANS ERa GAL4 reporter, mRNA
Estrogen receptor (Homo sapiens), sequence (P03372 whole entry, looked up, the tested form may be a part): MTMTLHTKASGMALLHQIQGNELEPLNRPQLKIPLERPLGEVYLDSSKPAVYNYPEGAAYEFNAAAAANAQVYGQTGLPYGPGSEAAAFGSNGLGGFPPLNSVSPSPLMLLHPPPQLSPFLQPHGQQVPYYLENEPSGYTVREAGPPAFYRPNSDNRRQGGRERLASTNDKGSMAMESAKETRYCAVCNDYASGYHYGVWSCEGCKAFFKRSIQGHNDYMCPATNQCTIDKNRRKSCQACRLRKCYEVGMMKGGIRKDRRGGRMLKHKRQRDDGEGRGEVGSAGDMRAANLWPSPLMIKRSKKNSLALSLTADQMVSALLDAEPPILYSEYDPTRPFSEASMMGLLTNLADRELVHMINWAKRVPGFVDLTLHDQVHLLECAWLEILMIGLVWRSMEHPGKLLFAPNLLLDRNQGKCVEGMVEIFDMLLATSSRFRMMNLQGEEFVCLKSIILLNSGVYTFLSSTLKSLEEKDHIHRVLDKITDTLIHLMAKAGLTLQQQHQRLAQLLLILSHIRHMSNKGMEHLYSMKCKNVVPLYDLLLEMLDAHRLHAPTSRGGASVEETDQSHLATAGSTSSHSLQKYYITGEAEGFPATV
Summary of the method: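 Transfected HepG2 cells carrying GAL4-UAS-driven reporter units were dosed for 24 hours. Total RNA was reverse-transcribed, reporter sequences PCR-amplified, FAM-labelled, HpaI-digested and resolved by capillary electrophoresis. Increases over DMSO control defined activity.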

[20] = target: Steroid hormone receptor ERR1 (Homo sapiens) (UniProt P11474); test: ATG_ERRa_TRANS: Attagene TRANS-FACTORIAL HepG2 Assay for human Estrogen-Related Receptor alpha (ERRa) (AID 2282971; active = hit-call score of the fitted dose curve at least 0.9, where 1 is the maximum); details: HepG2 Attagene TRANS reporter, ERRa transactivation
Steroid hormone receptor ERR1 (Homo sapiens), sequence (P11474 whole entry, looked up, the tested form may be a part): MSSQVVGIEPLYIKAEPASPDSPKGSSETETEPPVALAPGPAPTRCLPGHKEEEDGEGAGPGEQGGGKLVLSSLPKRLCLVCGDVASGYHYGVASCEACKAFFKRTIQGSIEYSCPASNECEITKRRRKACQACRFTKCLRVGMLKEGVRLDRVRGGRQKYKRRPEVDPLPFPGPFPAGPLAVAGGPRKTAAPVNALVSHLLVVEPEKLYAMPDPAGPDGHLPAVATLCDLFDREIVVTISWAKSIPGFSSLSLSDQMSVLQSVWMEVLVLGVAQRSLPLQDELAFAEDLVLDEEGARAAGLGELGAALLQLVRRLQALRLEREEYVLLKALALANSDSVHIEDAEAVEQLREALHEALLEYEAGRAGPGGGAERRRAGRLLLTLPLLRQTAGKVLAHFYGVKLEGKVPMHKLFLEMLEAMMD
Summary of the method: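 HepG2 cells were transiently transfected with multiple GAL4-UAS reporter units, then dosed with compound for 24 h. Total RNA was reverse-transcribed, reporter cDNA PCR-amplified and fluorescently labelled, and fragments resolved by capillary electrophoresis; induction was compared with DMSO.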

Measured: AC50

COC(=O)c1ccc(I)cc1S(=O)(=O)NC(=O)Nc1nc(C)nc(OC)n1
inactive: [1] | [2] | [4] | [5] | [6] | [7] | [8] | [9] | [10] | [11] | [12] | [13] | [14] | [15]
active: [3] 50 µM

CCCCC(CC)COC(=O)c1ccccc1C(=O)O (configuration not stated)
inactive: [1] | [2] | [4] | [5] | [6] | [7] | [8] | [9] | [10] | [11] | [12] | [13] | [16] | [14] | [17] | [15]
active: [3] 24.6 µM

CCCOC(=O)NCCCN(C)C
inactive: [1] | [2] | [3] | [4] | [5] | [6] | [7] | [8] | [9] | [10] | [11] | [12] | [13] | [16] | [14] | [17]

C=CCOC(Cn1ccnc1)c1ccc(Cl)cc1Cl (configuration not stated)
inactive: [1] | [18] | [4] | [5] | [6] | [8] | [9] | [10] | [11] | [12] | [16] | [14] | [17]
active: [2] 50 µM | [3] 4.84 µM | [7] 6.99 µM | [13] 3.43 µM

C#C[C@]1(O)CC[C@H]2[C@@H]3CCC4=CC(=O)CC[C@@H]4[C@H]3CC[C@@]21CC
inactive: [2] | [18] | [4] | [5] | [6] | [7] | [8] | [9] | [10] | [11] | [12] | [13] | [14] | [17]
active: [3] 5.07 µM [middle of 5 runs] | [13] 27.6 µM

CCCOC(=O)c1ccc(C(=O)OCCC)nc1
active: [18] 23.1 µM
inactive: [1] | [2] | [3] | [5] | [6] | [7] | [8] | [9] | [10] | [11] | [12] | [13] | [16] | [19] | [14] | [15]

CCN(CC)C(=O)c1cccc(C)c1
active: [3] 40.2 µM
inactive: [2] | [3] | [18] | [4] | [5] | [6] | [7] | [8] | [9] | [10] | [11] | [12] | [13] | [19] | [20] | [14] | [17] | [15]
